Consider four compounds from PubChem BioAssay (EPA / NIEHS).

In general, AC50 refers to the midpoint of the concentration-response curve, whichever way the signal moves.

Assay [1] can be described thus: ATG_GLI_CIS: Attagene CIS-FACTORIAL HepG2 Assay for human Zinc Finger Protein GLI1 (AID 2282945). The note with it: HepG2, Attagene cis-factorial reporter mRNA, GLI element; actives raise or lower the signal. The procedure, abridged: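 Bidirectional curve fits relative to DMSO, using reporter mRNA levels from RT-PCR plus capillary electrophoresis. Cells were HepG2 transiently carrying cis-regulated reporter constructs, harvested 24 h after dosing.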

The target of assay [2] is Bile acid receptor (Homo sapiens) (UniProt Q96RI1). Briefly: ATG_IR1_CIS: Attagene CIS-FACTORIAL HepG2 Assay for human Nuclear Receptor Subfamily 1 Group H Member 4 (NR1H4), IR1 submotif (AID 2282946). The note with it: IR1 reporter transcription, actives raise or lower the signal. The method in brief: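 HepG2 cells transiently transfected with multiplexed cis-element reporter units read endogenous transcription factor activity. After 24 h compound exposure, reporter mRNA was quantified by RT-PCR, fluorescent labelling, HpaI digestion and capillary electrophoresis; bidirectional fitting versus DMSO baseline.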
Sequence of Bile acid receptor (Homo sapiens) (Q96RI1 whole entry, looked up): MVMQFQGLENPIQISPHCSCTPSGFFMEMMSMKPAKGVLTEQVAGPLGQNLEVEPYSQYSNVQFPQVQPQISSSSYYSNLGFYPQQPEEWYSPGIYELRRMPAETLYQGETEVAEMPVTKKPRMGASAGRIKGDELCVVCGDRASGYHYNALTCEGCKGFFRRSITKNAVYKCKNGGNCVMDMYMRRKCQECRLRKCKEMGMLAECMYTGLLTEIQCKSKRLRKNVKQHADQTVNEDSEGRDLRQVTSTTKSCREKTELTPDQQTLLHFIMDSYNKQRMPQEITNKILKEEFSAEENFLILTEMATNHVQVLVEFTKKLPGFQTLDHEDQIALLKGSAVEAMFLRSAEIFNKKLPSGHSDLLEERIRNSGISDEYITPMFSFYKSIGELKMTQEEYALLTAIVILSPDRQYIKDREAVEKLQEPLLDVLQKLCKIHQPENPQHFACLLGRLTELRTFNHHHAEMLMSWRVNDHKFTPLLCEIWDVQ

Assay [3] in a line: ATG_GRE_CIS: Attagene CIS-FACTORIAL HepG2 Assay for human Glucocorticoid Response Elements (GRE) (AID 2282947). The conditions noted are these: HepG2 GRE cis-reporter, Attagene multiplex mRNA; actives raise or lower the signal. The procedure, abridged: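 Multiplexed cis-reporter mRNA induction, HepG2, 24 h post-dose. RT-PCR, FAM-labelled, HpaI-digested amplicons by CE. Bidirectional fit vs DMSO.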

The nature of assay [4]: ATG_ISRE_CIS: Attagene CIS-FACTORIAL HepG2 Assay for human Interferon Regulatory Factor 1 (IRF1) binding to an Interferon-Stimulated Response Element (ISRE) (AID 2282948). The note with it: HepG2 ISRE cis-reporter (Attagene), mRNA transcription readout; actives raise or lower the signal. The procedure, abridged:
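Endogenous transcription factor activity read as reporter transcript abundance via RT-PCR and capillary electrophoresis. HepG2 cells transiently transfected, 24 h chemical exposure. Gain or loss fitted against DMSO baseline.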

Assay [5] in a line: ATG_M_32_CIS: Attagene CIS-FACTORIAL HepG2 Assay for M32 Transcription Factor (Internal Marker) (AID 2282949).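 Further: background control marker of the multiplexed CIS panel rather than a real target.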 The conditions noted are these: HepG2 Attagene cis-factorial M32 reporter, mRNA; actives raise or lower the signal. The method in brief:
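Using DMSO as baseline, bidirectional curve fits were applied to reporter mRNA signals. These came from transiently transfected HepG2 cells exposed for 24 h, with RNA analysed by RT-PCR, FAM primer extension, HpaI digestion and CE.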

Assay [6] addresses Hypoxia-inducible factor 1-alpha (Homo sapiens) (UniProt Q16665). Briefly: ATG_HIF1a_CIS: Attagene CIS-FACTORIAL HepG2 Assay for human Hypoxia Inducible Factor 1 (HIF1A) (AID 2282951). The conditions noted are these: HepG2 Attagene cis-factorial HIF1a reporter transcription; actives raise or lower the signal. The method in brief: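 Endogenous-TF cis reporter readout, human HepG2 cells, 24 h incubation; mRNA detected via RT-PCR and capillary electrophoresis fluorescence; DMSO-normalised bidirectional fitting.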

The target of assay [7] is Hepatocyte nuclear factor 6 (Homo sapiens) (UniProt Q9UBC0). The assay can be described thus: ATG_HNF6_CIS: Attagene CIS-FACTORIAL HepG2 Assay for human Hepatocyte Nuclear Factor 6 (HNF6) (AID 2282952). The note with it: HepG2 Attagene cis-factorial HNF6 reporter transcription; actives raise or lower the signal. The method in brief: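 Using cis-element reporters in HepG2 liver cells, the assay tracks endogenous factor-driven transcription 24 h post-dosing. Signal comes from 6-FAM-labelled, HpaI-digested RT-PCR fragments, with gain or loss scored against DMSO.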
Sequence of Hepatocyte nuclear factor 6 (Homo sapiens) (Q9UBC0 whole entry, looked up, the tested form may be a part): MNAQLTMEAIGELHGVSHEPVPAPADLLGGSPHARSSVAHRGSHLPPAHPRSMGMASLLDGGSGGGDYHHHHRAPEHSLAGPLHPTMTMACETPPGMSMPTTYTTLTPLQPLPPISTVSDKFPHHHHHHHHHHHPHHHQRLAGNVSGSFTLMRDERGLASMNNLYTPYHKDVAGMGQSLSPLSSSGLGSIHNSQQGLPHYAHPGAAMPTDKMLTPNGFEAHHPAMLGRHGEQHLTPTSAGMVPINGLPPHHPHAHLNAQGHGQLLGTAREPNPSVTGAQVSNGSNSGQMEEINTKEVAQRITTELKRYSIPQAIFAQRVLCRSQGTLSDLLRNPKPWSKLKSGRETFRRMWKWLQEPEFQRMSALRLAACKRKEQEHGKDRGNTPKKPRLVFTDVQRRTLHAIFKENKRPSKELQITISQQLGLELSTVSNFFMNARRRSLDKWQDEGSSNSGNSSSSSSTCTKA

Assay [8] concerns the target Heat shock factor protein 1 (Homo sapiens) (UniProt Q00613). Briefly: ATG_HSE_CIS: Attagene CIS-FACTORIAL HepG2 Assay for human Heat Shock Transcription Factor 1 (HSE) (AID 2282953). The conditions noted are these: HepG2 HSE cis-reporter, Attagene RNA transcription; actives raise or lower the signal. The procedure, abridged:
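After a 24 h incubation with test chemical, transfected HepG2 cells were harvested for RNA; reporter transcripts were measured by RT-PCR and capillary electrophoresis. Values reflect gain or loss of signal relative to DMSO.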

The nature of assay [9]: ATG_MRE_CIS: Attagene CIS-FACTORIAL HepG2 Assay for human Metal Responsive Element (MRE) (AID 2282954). The note with it: HepG2 MRE cis-reporter transcription, Attagene multiplex; actives raise or lower the signal. The procedure, abridged: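 Multiplexed cis-reporter assay in human HepG2 liver cells, 24 h incubation with test chemical. Reporter transcripts measured by RT-PCR and capillary electrophoresis; values from bidirectional curve fitting versus DMSO.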

Assay [10] can be described thus: ATG_PBREM_CIS: Attagene CIS-FACTORIAL HepG2 Assay for human Phenobarbital-responsive Enhancer Module (PBREM) (AID 2282955). The note with it: HepG2 PBREM cis-reporter, Attagene multiplexed transcription; actives raise or lower the signal. The procedure, abridged:
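Readout: reporter mRNA, fluorescent RT-PCR fragments separated by capillary electrophoresis. System: HepG2 transiently transfected with cis-regulated reporter units. Exposure: 24 h. Analysis: bidirectional, DMSO baseline.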

Assay [11] addresses Paired box protein Pax-6 (Homo sapiens) (UniProt P26367). The assay can be described thus: ATG_Pax6_CIS: Attagene CIS-FACTORIAL HepG2 Assay for human Paired Box 6 (PAX6) (AID 2282956). The conditions noted are these: HepG2 CIS-FACTORIAL PAX6 reporter transcription, RNA readout; actives raise or lower the signal. The procedure, abridged: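 Read-out is reporter transcript level, measured by RT-PCR with fluorescent primer extension and capillary electrophoresis after 24 h dosing of transfected HepG2 cells. Activity in either direction fitted relative to DMSO control.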

Assay [12] in a line: ATG_PXRE_CIS: Attagene CIS-FACTORIAL HepG2 Assay for human Pregnane X Receptor Element (PXRE) (AID 2282957). The conditions noted are these: HepG2 Attagene CIS-FACTORIAL PXRE reporter, mRNA; actives raise or lower the signal. The method in brief:
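Using HepG2 transfected with multiple reporter transcription units, endogenous factor-driven transcription was scored as reporter mRNA after 24 h exposure.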

A short description of assay [13]: ATG_PPRE_CIS: Attagene CIS-FACTORIAL HepG2 Assay for human Peroxisome Proliferator-activated Response Element (PPRE) (AID 2282958). The note with it: HepG2 PPRE cis-element reporter, Attagene transcription factor profiling; actives raise or lower the signal. The method in brief:
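After human HepG2 hepatoma cells were transiently transfected with cis-promoter reporter constructs, they were exposed to test chemicals for 24 hours. Reporter RNA was then reverse-transcribed, PCR-amplified, FAM-labeled, HpaI-digested and quantified by capillary electrophoresis.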

Assay [14] in a line: ATG_Sox_CIS: Attagene CIS-FACTORIAL HepG2 Assay for human SRY-box transcription factor (SOX) (AID 2282960). The conditions noted are these: HepG2 Attagene cis-factorial SOX reporter, mRNA; actives raise or lower the signal. The method in brief: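 Using transiently transfected HepG2 cells, reporter transcription driven by cis elements was assessed 24 h after dosing. Signal was fluorescence of capillary-separated RT-PCR products, with DMSO defining baseline activity.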

The target of assay [15] is Transcription factor Sp1 (Homo sapiens) (UniProt P08047). The assay can be described thus: ATG_Sp1_CIS: Attagene CIS-FACTORIAL HepG2 Assay for human Specificity Protein 1 (Sp1) (AID 2282961). The conditions noted are these: HepG2 Sp1 cis-reporter transcription, actives raise or lower the signal. The method in brief:
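After transient transfection of HepG2 cells with cis-promoter reporter units and 24 h chemical treatment, reporter transcripts were quantified by RT-PCR and capillary electrophoresis fluorescence. Gain- and loss-of-signal fitted against DMSO.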

The nature of assay [16]: ATG_SREBP_CIS: Attagene CIS-FACTORIAL HepG2 Assay for human Sterol Regulatory Element Binding (SREBP) (AID 2282962). The note with it: HepG2 Attagene cis-factorial SREBP reporter, mRNA; actives raise or lower the signal. The method in brief: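 Endogenous SREBP activity read as cis-element-driven reporter transcript in transiently transfected HepG2, 24 h post-dosing; quantified via RT-PCR plus capillary electrophoresis of fluorescent fragments. Gain or loss of signal fitted relative to DMSO baseline.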

Assay [17] addresses Signal transducer and activator of transcription 3 (Homo sapiens) (UniProt P40763). Briefly: ATG_STAT3_CIS: Attagene CIS-FACTORIAL HepG2 Assay for human Signal Transducer and Activator of Transcription 3 (STAT3) (AID 2282963). The note with it: HepG2, Attagene cis-factorial STAT3 reporter transcription; actives raise or lower the signal. The method in brief: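 Cis-factorial format: endogenous transcription factors in HepG2 drive transfected reporter units. After 24 h treatment, reporter RNA was reverse-transcribed, amplified, FAM-labelled and HpaI-digested before CE analysis; activity scored in both directions against DMSO.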

Assay [18] in a line: ATG_RORE_CIS: Attagene CIS-FACTORIAL HepG2 Assay for human RAR-related Orphan Receptor Element (RORE) (AID 2282959). The note with it: HepG2 Attagene cis-factorial RORE reporter, mRNA; actives raise or lower the signal. The method in brief: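 Measured here: transcript induction of a cis-regulated reporter in HepG2 cells transiently transfected via FuGene 6. After 24 h, RNA was processed by RT-PCR and fluorescent capillary electrophoresis; DMSO defined baseline activity.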

The nature of assay [19]: ATG_M_06_CIS: Attagene CIS-FACTORIAL HepG2 Assay for M06 Transcription Factor (Internal Marker) (AID 2282950). The conditions noted are these: HepG2 Attagene CIS-FACTORIAL M06 internal marker reporter; actives raise or lower the signal. The procedure, abridged:
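Fluorescence-labelled RT-PCR products from cis-promoter reporter units, cut with HpaI and resolved by capillary electrophoresis, give the signal. Cells are human HepG2, dosed for 24 h. Serves as background control, fitted relative to DMSO.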

The source made the active and inactive calls. How the source made its calls: active means hit-call score of the fitted dose curve at least 0.9, where 1 is the maximum; inactive means score below 0.9.

Sequence of Hypoxia-inducible factor 1-alpha (Homo sapiens) (Q16665 whole entry, looked up): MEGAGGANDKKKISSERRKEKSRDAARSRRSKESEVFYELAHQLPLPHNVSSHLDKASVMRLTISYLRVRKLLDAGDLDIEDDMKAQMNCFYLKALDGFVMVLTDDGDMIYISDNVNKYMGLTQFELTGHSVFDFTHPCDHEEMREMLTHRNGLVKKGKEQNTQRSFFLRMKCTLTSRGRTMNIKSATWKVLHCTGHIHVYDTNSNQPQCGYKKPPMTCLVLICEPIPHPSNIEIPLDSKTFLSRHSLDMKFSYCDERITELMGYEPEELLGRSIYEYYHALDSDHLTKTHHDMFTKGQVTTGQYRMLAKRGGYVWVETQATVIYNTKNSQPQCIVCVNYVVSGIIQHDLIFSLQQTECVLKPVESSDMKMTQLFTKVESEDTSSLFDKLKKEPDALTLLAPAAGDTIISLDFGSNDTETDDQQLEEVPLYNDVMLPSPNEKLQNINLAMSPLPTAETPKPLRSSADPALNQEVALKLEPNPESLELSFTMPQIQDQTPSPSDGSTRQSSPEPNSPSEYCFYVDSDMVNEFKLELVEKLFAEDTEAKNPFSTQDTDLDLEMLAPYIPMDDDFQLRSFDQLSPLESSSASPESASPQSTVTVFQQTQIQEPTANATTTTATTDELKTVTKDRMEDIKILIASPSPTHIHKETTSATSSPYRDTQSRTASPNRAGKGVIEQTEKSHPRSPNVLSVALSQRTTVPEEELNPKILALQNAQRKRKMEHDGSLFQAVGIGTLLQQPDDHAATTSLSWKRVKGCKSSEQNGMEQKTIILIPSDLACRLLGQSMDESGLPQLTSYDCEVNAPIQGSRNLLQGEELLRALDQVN
Sequence of Transcription factor Sp1 (Homo sapiens) (P08047 whole entry, looked up): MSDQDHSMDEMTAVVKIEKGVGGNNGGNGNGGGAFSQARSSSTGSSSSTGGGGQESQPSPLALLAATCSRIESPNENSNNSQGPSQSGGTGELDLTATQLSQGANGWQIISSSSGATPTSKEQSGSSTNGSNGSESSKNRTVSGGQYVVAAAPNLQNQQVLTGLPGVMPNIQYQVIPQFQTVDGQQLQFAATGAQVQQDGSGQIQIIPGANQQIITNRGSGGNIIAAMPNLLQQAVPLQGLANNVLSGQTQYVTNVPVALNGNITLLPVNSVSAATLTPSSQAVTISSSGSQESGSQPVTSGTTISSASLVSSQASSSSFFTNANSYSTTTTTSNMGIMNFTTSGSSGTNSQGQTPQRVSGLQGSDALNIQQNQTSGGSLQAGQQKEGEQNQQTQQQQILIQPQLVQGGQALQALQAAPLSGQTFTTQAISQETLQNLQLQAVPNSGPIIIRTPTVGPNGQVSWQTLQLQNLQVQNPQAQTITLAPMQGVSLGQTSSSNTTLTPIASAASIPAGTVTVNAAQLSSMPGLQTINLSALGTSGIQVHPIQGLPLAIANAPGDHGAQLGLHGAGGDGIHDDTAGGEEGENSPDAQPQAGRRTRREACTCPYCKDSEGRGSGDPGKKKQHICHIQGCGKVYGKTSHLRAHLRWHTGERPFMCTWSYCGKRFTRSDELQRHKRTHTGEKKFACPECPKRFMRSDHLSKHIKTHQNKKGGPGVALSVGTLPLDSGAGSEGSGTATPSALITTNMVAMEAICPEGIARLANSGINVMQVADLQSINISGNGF
Sequence of Signal transducer and activator of transcription 3 (Homo sapiens) (P40763 whole entry, looked up): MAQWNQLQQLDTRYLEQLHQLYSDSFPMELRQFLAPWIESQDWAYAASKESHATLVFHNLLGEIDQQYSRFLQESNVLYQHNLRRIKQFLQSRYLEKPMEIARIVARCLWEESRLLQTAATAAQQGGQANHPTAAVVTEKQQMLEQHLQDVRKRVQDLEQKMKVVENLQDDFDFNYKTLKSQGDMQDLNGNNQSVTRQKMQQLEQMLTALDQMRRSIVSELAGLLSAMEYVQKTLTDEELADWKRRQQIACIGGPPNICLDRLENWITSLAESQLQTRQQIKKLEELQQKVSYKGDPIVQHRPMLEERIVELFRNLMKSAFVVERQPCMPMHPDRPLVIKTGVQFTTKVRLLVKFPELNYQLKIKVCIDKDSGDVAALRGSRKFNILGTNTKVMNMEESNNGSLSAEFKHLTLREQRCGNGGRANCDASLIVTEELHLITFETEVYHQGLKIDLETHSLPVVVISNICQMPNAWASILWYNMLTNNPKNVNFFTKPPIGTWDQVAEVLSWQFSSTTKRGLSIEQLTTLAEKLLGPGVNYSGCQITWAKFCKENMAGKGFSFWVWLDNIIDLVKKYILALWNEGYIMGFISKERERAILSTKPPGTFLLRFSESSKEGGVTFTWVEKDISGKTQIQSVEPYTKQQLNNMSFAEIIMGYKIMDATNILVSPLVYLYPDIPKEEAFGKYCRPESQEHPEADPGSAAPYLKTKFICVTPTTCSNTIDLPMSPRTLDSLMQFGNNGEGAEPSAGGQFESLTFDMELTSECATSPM
Sequence of Paired box protein Pax-6 (Homo sapiens) (P26367 whole entry, looked up): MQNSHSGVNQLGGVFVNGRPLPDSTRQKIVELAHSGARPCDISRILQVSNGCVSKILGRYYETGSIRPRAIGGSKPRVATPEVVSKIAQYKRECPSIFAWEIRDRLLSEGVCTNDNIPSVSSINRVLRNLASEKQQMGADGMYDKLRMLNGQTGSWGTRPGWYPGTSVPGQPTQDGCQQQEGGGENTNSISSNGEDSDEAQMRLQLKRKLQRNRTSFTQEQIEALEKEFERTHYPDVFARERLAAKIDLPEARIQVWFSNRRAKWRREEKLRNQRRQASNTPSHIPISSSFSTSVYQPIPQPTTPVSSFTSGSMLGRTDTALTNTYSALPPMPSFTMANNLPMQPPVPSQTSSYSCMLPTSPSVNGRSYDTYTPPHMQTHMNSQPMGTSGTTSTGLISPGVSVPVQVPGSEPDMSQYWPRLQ
Sequence of Heat shock factor protein 1 (Homo sapiens) (Q00613 whole entry, looked up): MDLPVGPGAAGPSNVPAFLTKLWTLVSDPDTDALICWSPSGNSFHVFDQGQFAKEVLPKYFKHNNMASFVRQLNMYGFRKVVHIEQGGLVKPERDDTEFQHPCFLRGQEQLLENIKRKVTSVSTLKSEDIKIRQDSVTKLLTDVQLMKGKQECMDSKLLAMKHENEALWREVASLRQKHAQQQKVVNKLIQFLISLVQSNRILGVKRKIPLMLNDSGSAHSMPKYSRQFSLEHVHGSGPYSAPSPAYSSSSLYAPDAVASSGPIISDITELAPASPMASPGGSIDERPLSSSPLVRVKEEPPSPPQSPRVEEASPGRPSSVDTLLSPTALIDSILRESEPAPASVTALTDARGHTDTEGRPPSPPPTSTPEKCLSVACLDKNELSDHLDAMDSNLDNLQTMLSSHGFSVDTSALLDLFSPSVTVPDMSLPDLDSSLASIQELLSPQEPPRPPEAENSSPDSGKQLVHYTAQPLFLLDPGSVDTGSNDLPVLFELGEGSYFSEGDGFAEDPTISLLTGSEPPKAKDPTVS

For `COC(=O)c1ccccc1S(=O)(=O)NC(=O)N(C)c1nc(C)nc(OC)n1`, the result in assay [1], in [2], in [3], in assay [4], in assay [5] and in assay [6] was inactive. For the same compound, the compound was called inactive in [7], in assay [8], in assay [9], in assay [10], in assay [11] and in [13]. Besides, the compound was called inactive in assay [14], in assay [15], in [16] and in assay [17]. Moreover, the AC50 in [12] was 64.7 µM (active).

For `CC(C)(C)C(O)/C(=C\c1ccc(Cl)cc1Cl)n1cncn1` (stereo unspecified), the compound was called inactive in [1], in assay [2], in assay [3], in assay [4], in [5] and in assay [6]. Moreover, the outcome in assay [7], in assay [8], in [10], in assay [11], in [13] and in assay [18] was inactive. Moreover, the call in assay [14], in assay [15], in assay [16] and in assay [17] was inactive. The AC50 in assay [9] and in assay [12] was 5 µM (active) in each case.

As to `CC1(c2ccc(Oc3ccccc3)cc2)OC(=O)N(Nc2ccccc2)C1=O` (stereo unspecified), the call in assay [1], in [2], in assay [3], in [4], in assay [5] and in assay [19] was inactive. Besides, the compound was called inactive in assay [6], in assay [7], in assay [8], in [9], in assay [10] and in [11]. The compound was classed as inactive in assay [18], in assay [14], in [15], in assay [16] and in assay [17]. Besides, the AC50 in assay [12] is 2.24 µM (active); in assay [13], 1.21 µM (active).

Consider `O=C(Nc1ccccc1)Nc1cnns1`, for which the AC50 in assay [1] was 50 µM (active); in [2] it was 50 µM (active); in [8], 93.4 µM (active); in assay [9], 50 µM (active); in [11], 85 µM (active); in assay [12] it was 66.5 µM (active). The results for the AC50 in assay [14], in assay [15] and in assay [16] were 50 µM (active), 21.1 µM (active) and 50 µM (active), respectively. Also, the call in [3], in [4], in assay [5], in [6], in [7] and in assay [10] was inactive. The compound was classed as inactive in [13] and in assay [18].
